The list is not random: actives were taken first. Their share in the collection is about 1.3%.
GC-A act: GC-A (human) enzyme activation; P16066; HEK293 GC-A cells, cGMP TR-FRET, EC30 ANP; 0% at EC30 ANP, 100% saturating ANP; activation, % at 10 µM; hit rate 0.14% among 370,000; in the data active = activation above about 40%
ADAM17 inh: inhibits human ADAM17; P78536; recombinant ADAM17, EDANS/DABCYL FRET peptide cleavage; inhibition, % at 6.95 µM; hit rate 0.83% among 370,000; AID 720648;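 active = inhibition above the mean of compounds lying between control limits plus 3 SD, set per campaign, cut at about 8.5% in these data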
ADAM10 inh: inhibitors of human ADAM10. inhibition, % at 7 µM. O14672. hit rate 0.62% among 370,000. recombinant ADAM10, EDANS/DABCYL FRET peptide cleavage, 3 h;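 active = inhibition above a per-campaign cutoff equal to the mean of compounds falling between control-based bounds plus 3 SD, cut at about 20% in these data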
NPR2 activator: GC-B (human) receptor activation. activation, % at 10 µM. HEK293-GC-B cells, CNP EC30, cGMP TR-FRET; 0% at EC30 CNP, 100% saturating CNP. AID 1920062. P20594. hit rate 0.11% among 370,000;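 active = activation at 10 µM reaching about 35% in either raw or pattern-adjusted values, limit read from the data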
Of the large screens only hits and unclear results are named; the others gave an inactive call.

Cc1cc(N2CCNC[C@H]2C)ccc1N1CCN[C@H](C)C1	none
COC(=O)C[C@]1(C(=O)OC)CN(C#N)N(c2ccc(Cl)cc2)C12c1ccccc1-c1ccccc12	ADAM10 inh 31
CN1CN(c2ccccc2)C2(CCN(CCCSc3ccccc3NC(=O)/C=C/c3ccccc3)CC2)C1=O	ADAM17 inh 14
CCOC(=O)c1c(C)n(Cc2ccc(F)cc2)c2ccc(O)cc12	GC-A act 67
COC(=O)C1=C(c2ccccc2)C[C@@H]2CC[C@H]1N2C(=O)NCc1ccc(F)cc1	none
CSc1nc(N)c(N=Nc2ccc([As](=O)(O)O)cc2)c(=O)[nH]1	ADAM17 inh 9.1
COc1ccc(-n2c(O)c(/C=C3\C=Nc4ccc(Br)cc43)c(=O)[nH]c2=O)cc1	GC-A act 41
O=c1[nH]c(=O)n(CCC2=CCCCC2)c(O)c1C=NC1CCN(Cc2ccccc2)CC1	ADAM17 inh 8.9
c1ccc(CCN2CCC3CCNC3C2)cc1 (stereo not drawn)	none
CC(=O)N1c2ccccc2C(c2ccccc2)=NCC1C(=O)NC1CCCCC1 (stereo not drawn)	none
O=C1NC(=O)C(=Cc2ccc(SC3CCCCC3)o2)C(=O)N1	GC-A act 55
CCOC(=O)c1c(C)n(Cc2ccco2)c2ccc(O)cc12	GC-A act 50
CCOC(=O)c1c(C)n(Cc2ccccc2)c2ccc(OCC(O)CN3C(=O)CNC3=O)cc12 (stereo not drawn)	none
CCOC(=O)c1c(C)n(COCCO)c2ccc(O)cc12	none
Cc1cc2c(C(C)C)c(O)c(O)c(C=O)c2c(O)c1-c1c(C)cc2c(C(C)C)c(O)c(O)c(C=O)c2c1O	ADAM17 inh 12, ADAM10 inh 41
CC1C2Cc3ccc(O)cc3C1(C)CCN2CC1CC1 (stereo not drawn)	none
COc1cc(/C=C/c2nc3ccccc3c(=O)n2-c2cccc(O)c2)ccc1O	NPR2 activator 49
COc1ccc(N=Nc2c(O)[nH]c(=S)[nH]c2=O)cc1	none
O=C(NCCN1CCC2(CC1)C(=O)NCN2c1ccccc1)c1cccc2c1-c1ccccc1C2=O	none
NS(=O)(=O)c1ccc(-c2ccc(C=C3C(=O)NC(=O)NC3=O)o2)cc1	none
O=C1NC(=O)C(=Cc2ccc(-c3cc(Cl)ccc3[N+](=O)[O-])o2)C(=O)N1	GC-A act 50
COC(=O)C1=C(c2ccc(F)cc2F)C[C@@H]2CC[C@H]1N2C(=O)NCc1ccc(F)cc1	ADAM10 inh 76
CC(C)(C)c1cc(O)ccc1O	none
CCOC(=O)c1c(C)n(Cc2ccc3c(c2)OCO3)c2ccc(O)cc12	GC-A act 79
COC(=O)C1=C(c2ccc(F)cc2OCc2ccccc2)C[C@@H]2CC[C@H]1N2C(=O)NCc1ccc2c(c1)OCO2	ADAM10 inh 22
C=COCCn1c(C)c(C(C)=O)c2cc(O)ccc21	none
OC1CN2CCC(O)C2C(O)C1O (stereo not drawn)	none
COC(=O)c1c(C)n(Cc2ccc3c(c2)OCO3)c2ccc(O)cc12	GC-A act 78
COC(=O)C1=C(c2ccc(OC(F)(F)F)cc2)C[C@@H]2CC[C@H]1N2C(=O)NCC1CC1	NPR2 activator 126
O=C(Cn1ncc2c3ccccc3n(Cc3ccccc3F)c2c1=O)N1CCC2(CC1)OCCO2	NPR2 activator 42
Cc1ccc(N2C(=O)NC(=O)/C(=C/c3cnn(-c4ccc(C)cc4)c3)C2=O)cc1	GC-A act 57
COc1cc(/C=C/c2nc3ccccc3c(=O)n2-c2ccccc2O)ccc1O	none
O=S(=O)(c1ccc2ccccc2c1)N1Cc2cc(Br)ccc2-n2nncc2C1	none
COC(=O)C1=C(c2ccc(OC(F)(F)F)cc2)C[C@@H]2CC[C@H]1N2C(=O)NCCO	none
CC[C@H]1c2ccccc2[C@@H]2CC[C@H]1N2c1ccccc1	none
Cc1ccc2nc(-c3ccc(CN4CCC(n5c(=O)[nH]c6cc(Cl)ccc65)CC4)cc3)c(-c3ccccc3)nc2c1	none

Assay outcomes as filed in PubChem BioAssay.
